# In ChEMBL document CHEMBL1201862, “PubChem BioAssay data set” (2004):
# Among all 18,000 compounds or so, about 1,200 (6.7%) were called active. Inconclusive results (about 16%) are left out. No cut-off for these calls is given here. Many of the other results were omitted from the sample, so actives are more common in it than they were.
# Test: qHTS for Inhibitors of binding or entry into cells for Marburg Virus.
row,Compound,Potency
1,COC(=O)[C@H]1[C@H]2C[C@@H]3c4[nH]c5cc(OC)ccc5c4CCN3C[C@H]2C[C@@H](OC(=O)c2cc(OC)c(OC)c(OC)c2)[C@@H]1OC,355 µM (active)
2,COC[C@@H]([C@H](O)[C@H](O)C(=O)NCC[C@H](C)c1nc(/C=C/C[C@@H]2O[C@]3(C[C@@H](O)[C@@H]2C)O[C@H]([C@H](C[C@H](O)[C@H](C)[C@H](O)[C@H](C)/C=C(C)/C(C)=C/C=C/C(C)=C\C#N)OC)[C@H](OP(=O)(O)O)C3(C)C)co1)N(C)C,0.0411 µM (active)
3,"NITROPRUSSIDE, CHEMBL2097081",inactive; 562.3 nM
